High-throughput results as filed in PubChem.
PLK1 PBD block: PLK1 (human) polo-box domain binding inhibition; Potency, µM, inactives show max response, negative = inhibition, most hits filed as inhibitors; Plk1 PBD binding of FITC phosphopeptide, fluorescence polarization; 360,000 tested, 2.8% active; further: series mostly up to about 57 µM; on the % scale 0 is the no-effect control and ±100 the full control effect; nearly all actives have a fitted effect of over 65% in size
G9a inh: blocks human histone lysine methyltransferase G9a; Q96KQ7; G9a H3K9 monomethylation, AlphaScreen, 2 h; Potency, µM (doses to about 102 µM), for the others: at the highest dose activity, negative = inhibition, actives largely listed as inhibitors; 350,000 tested, 8.8% active; AID 504332; further: on the % scale 0 is the no-effect control and ±100 the full control effect; nearly all actives have a fitted effect of over 75% in size
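Readings reflect AlphaScreen signal from monomethyl-H3K9 antibody detection. HMT at 20 nM; substrate b-H3K9 500 nM; cofactor SAM 20 uM; 2 h RT reaction; compounds tested as titrations in qHTS with 15 min preincubation.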
JMJD2A Tudor: inhibitors of human JMJD2A Tudor domain; Potency, µM (titrated, usually from 114 µM), for inactives: top-dose activity change, negative = inhibition, actives largely listed as inhibitors; AID 504339; O75164; 390,000 tested, 4.4% active; AlphaScreen JMJD2A-Tudor / H3K4me3 peptide binding; further: on the % scale 0 is the no-effect control and ±100 the full control effect; nearly all actives have a fitted effect of over 50% in size
Target sequence (O75164 whole entry, looked up, the tested form may be a part): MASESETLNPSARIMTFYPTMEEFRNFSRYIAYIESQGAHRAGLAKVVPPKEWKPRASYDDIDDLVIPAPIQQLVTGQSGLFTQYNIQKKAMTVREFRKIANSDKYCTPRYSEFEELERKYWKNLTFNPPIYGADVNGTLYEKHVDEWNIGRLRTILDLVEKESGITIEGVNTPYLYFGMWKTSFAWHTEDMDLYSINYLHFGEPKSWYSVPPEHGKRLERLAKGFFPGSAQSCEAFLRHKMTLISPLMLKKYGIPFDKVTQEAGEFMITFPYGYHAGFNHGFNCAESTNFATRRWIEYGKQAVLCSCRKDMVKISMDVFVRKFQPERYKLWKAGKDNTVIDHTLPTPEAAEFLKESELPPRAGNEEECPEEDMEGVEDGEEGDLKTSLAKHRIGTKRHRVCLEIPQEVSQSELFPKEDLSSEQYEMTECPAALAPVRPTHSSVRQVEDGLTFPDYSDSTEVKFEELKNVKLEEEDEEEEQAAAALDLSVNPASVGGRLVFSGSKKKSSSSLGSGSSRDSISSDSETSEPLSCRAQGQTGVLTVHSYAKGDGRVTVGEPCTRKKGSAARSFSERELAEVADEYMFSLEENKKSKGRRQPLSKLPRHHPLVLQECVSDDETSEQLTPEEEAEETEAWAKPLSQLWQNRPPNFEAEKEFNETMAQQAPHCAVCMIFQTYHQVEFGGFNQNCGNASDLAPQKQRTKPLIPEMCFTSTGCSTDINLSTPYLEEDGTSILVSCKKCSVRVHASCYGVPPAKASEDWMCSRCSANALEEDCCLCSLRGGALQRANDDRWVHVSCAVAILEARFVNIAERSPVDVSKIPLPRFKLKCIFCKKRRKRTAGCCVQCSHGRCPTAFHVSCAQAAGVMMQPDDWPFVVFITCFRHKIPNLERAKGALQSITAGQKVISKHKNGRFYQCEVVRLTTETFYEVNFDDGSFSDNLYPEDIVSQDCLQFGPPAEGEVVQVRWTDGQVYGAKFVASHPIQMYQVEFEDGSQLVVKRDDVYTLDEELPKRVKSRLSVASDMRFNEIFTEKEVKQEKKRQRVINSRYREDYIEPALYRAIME
Sfp PPTase inh: inhibitors of Bacillus subtilis Sfp phosphopantetheinyl transferase; Potency, µM, without a hit: largest response in the series, negative = inhibition, actives largely listed as inhibitors; 310,000 tested, 3.5% active; Biochemical Sfp PPTase activity, qHTS;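 further: the enzyme is Sfp with the accession as filed and its product quenches rhodamine fluorescence; 0% = enzyme reaction without inhibitor and -100% = no enzyme wells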
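Fluorescence-quenching assay: 15 nM Sfp-PPTase preincubated 15 min at room temperature with compound, then 5 uM rhodamine-CoA and 12.5 uM BHQ-2-labelled YbbR peptide added. Fluorescence (ex 525/em 598 nm) read at start and after 30 min; difference gives rate.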
BAZ2B inh: BAZ2B (human) inhibition | Q9UIF8 | AlphaScreen BAZ2B-H3K14Ac peptide displacement | Potency, µM (titrated, usually from 114 µM), for inactives: at the top dose activity change, negative = inhibition, actives largely listed as inhibitors | 360,000 tested, 4.4% active; further: on the % scale 0 is the no-effect control and ±100 the full control effect; nearly all actives have a fitted effect of over 60% in size
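Protein-peptide AlphaScreen: BAZ2B 50 nM, b-H3K14Ac 50 nM, 1x PBS pH 7.4 + 0.01% Tween-20. Preincubation 30 min RT; cpd 30 min RT (top 110 uM); beads 20 min RT, light-protected.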
HP1b chromo inh: blocks HP1-beta chromodomain binding to methylated histone tails | P83916 | AlphaScreen HP1-beta / biotin-H3K9me3 peptide binding | Potency, µM (titrated, usually from 114 µM), for the others: at the highest dose activity change, negative = inhibition, hits mostly inhibitors | 390,000 tested, 0.56% active; further: nearly all actives have a fitted effect of over 70% in size
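AlphaScreen: HP1-beta (50 nM) preformed 30 min with biotin-H3(1-18)K9me3 peptide (50 nM) in PBS pH 7.4, 0.01% Tween-20. Compound added for 30 min at RT, then streptavidin donor/nickel chelate acceptor beads (10 ug/mL) for 30 min.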
An asterisk follows results filed as active; ? = inconclusive; · = not tested or not shown; [ ] = dose if it differs, or a comment. Compounds with a hit are over-represented: about 12% of the library has one in this group of screens. The call rests on the fitted dose curve; in most records, active means well fitted curve in the direction sought with a large enough effect; inconclusive means small, poorly fitted or top-dose-only effect, or another doubt; inactive means no such curve, though single readings can be large; an effect the other way counts as inactive or inconclusive. Potency means the concentration at half of the fitted maximal effect.

SMILES	PLK1 PBD block	G9a inh	JMJD2A Tudor	Sfp PPTase inh	BAZ2B inh	HP1b chromo inh
O=C(CSc1nnc(-c2cccnc2)n1-c1ccccc1)N1CCN(c2ccc(F)cc2)CC1	-12%	?	-13%	-7%	-9%	28%
CCOC(=O)C(=O)NCC(c1ccco1)S(=O)(=O)c1cccs1 (stereo not drawn)	0%	?	11µM*	·	-15%	25%
Oc1ccccc1C1C=C(c2ccc3c(c2)OCO3)NC(c2ccc(F)c(Br)c2)N1 (stereo not drawn)	·	·	-31%	·	·	19%
COc1ccc(-c2nc(CNC(=O)NC3CCCCC3)c(C)o2)cc1	·	17%[59 µM]	-13%	·	-9%	22%
Cc1cccc(CSCC(=O)N2CCN(S(=O)(=O)c3ccccc3C#N)CC2)c1	-2%	·	·	·	·	·
CC1(C(=O)O)COC(c2ccc([N+](=O)[O-])cc2)OC1 (stereo not drawn)	-5%	8%	-1%	11%	-5%	19%
O=C(COC(=O)c1ccc(Br)cc1)NC(=O)NCc1ccccc1	2%	5%[12.7 µM]	2%	·	0%	40%
O=C(CSc1nc(=O)[nH]c2c1CCCC2)NCc1ccccc1Cl	·	9%[59 µM]	-4%	·	18%	83%
Nc1c(Cl)ncnc1N/N=C/c1cccnc1	-7%	40µM*	?	50µM*	-23%	10%
COCCN1Cc2cccc(C(=O)N3CCN(c4cc(C)ccc4C)CC3)c2C1=O	-17%	45µM*	-29%	-17%	6%	26%
COc1ccccc1-c1noc(-c2ccc(NCCc3ccccc3)c([N+](=O)[O-])c2)n1	·	?	-24%	·	-4%	19%
O=S(=O)(c1ccc(OC(F)(F)F)cc1)N1CCN(c2nc(-c3cccs3)nc3ccccc23)CC1	·	·	0%	·	·	38%
CC(C)N1CCc2c(sc(NC(=O)c3ccc(S(=O)(=O)N(C)C4CCCCC4)cc3)c2C(N)=O)C1	·	-23%[59 µM]	?	·	3%	34%
O=C1C(Cl)=C(N2CCC(C(=O)O)CC2)C(=O)c2ccccc21	?	50µM*	-26%	?	?	-3%
Cc1ccc(Sc2ncccc2C(=O)N(C)Cc2cccs2)c(C)c1	-5%	25%	5%	-2%	7%	36%
Cc1ccc(S(=O)(=O)N2CCCCC2C(=O)NCc2ccco2)cc1 (stereo not drawn)	-16%	28µM*	-22%	56µM*	-32%	-8%
O=C(Nc1cccc(Oc2ccccc2)c1)c1ccc(-n2cncn2)c2ccoc12	2%	·	·	·	·	·
C/C=C(/C)C(=O)Nc1cccc(C2=NOC3(C2)C[C@@H](C(N)=O)N(C(=O)CCCCC)C3)c1 (stereo partly drawn)	-1%	3%[59 µM]	-22%	7%	3%	32%
COc1cccc(CN2CCN(C(=O)c3cccc4ccccc34)CC2)c1	-1%	·	28µM*	-13%	-36%[57.1 µM]	?
OB(O)c1ccc(B(O)O)cc1	·	·	4%	20%	·	8%
CC1(C)OC(=O)C2(Cc3cc(C(F)(F)F)ccc3N3CCCCC32)C(=O)O1 (stereo not drawn)	·	·	-18%[57.1 µM]	·	·	21%[57 µM]
COc1ccc(CN2C(=O)C(CC(=O)NCc3ccco3)CC(C(=O)N3CCOCC3)=C2C)cc1 (stereo not drawn)	-6%	·	·	·	·	·
COC(=O)Cc1ccc(O)c(N)c1	9.5µM*	?	10µM*	-8%	-15%	?
Cc1nc2ncccn2c1-c1csc(NCc2ccco2)n1	?	?	-6%[57.1 µM]	8.9µM*	?	5%
C=CCNC(=O)N1CCc2nc(-c3ccccc3)c3c(c2C1)CO[C@@H](C)C3	·	·	·	12%	·	·
SMILES	PLK1 PBD block	G9a inh	JMJD2A Tudor	Sfp PPTase inh	BAZ2B inh	HP1b chromo inh
O=[N+]([O-])c1ccccc1S(=O)(=O)Nc1ccc(-c2ccc3nncn3n2)cc1	-12%	?	-12%	·	2%	46%
O=C(Cn1ncc2c3ccccc3n(Cc3ccc(F)cc3)c2c1=O)NCCCN1CCCCC1	·	-8%[59 µM]	-16%	·	-14%	14%
COc1ccccc1C(=O)Nc1ccc(N2CCN(C(C)=O)CC2)cc1	-5%	6%	-3%	20%	-5%	25%
Cc1cnc(C(=O)Nc2ccc(C)c(S(=O)(=O)N(C)C)c2)cn1	24µM*	23%[59 µM]	50µM*	5%	16%	-3%
Cc1ccc(/C=N/n2c(C)nnc2C)s1	27µM*	?	-21%[57.1 µM]	7%	-4%	?
CCC(C(=O)Nc1ccccc1Cl)n1nc(C)c2c(C)n(-c3ccccc3)nc2c1=O (stereo not drawn)	21µM*	30%	?	-3%	-24%	-15%
COc1cc(/C=C(\C#N)c2nc3c(s2)CCCC3)ccc1O	·	?	·	-21%	56µM*	·
O=C(O)c1cccc(-n2cccc2/C=C\[N+](=O)[O-])c1	27µM*	·	22µM*	-13%	?	?
Cc1ccnc(NS(=O)(=O)c2ccc(NC(=O)Cc3cccs3)cc2)n1	?	5%[12.7 µM]	32µM*	2%	50µM*	-33%
Cc1nnc(SC(C)C(=O)NC2CCCCC2)[nH]c1=O (stereo not drawn)	27µM*	·	?	·	·	-9%[57 µM]
Cn1ncc(Cl)c1C(=O)N/N=C/c1cccc(OC2CSC2)c1	-3%	1%	-19%	7%	79µM*	37%
O=C(CCCCCCCC(=O)NNC(=O)Nc1ccccc1)NNC(=O)Nc1ccccc1	-13%	-48%[59 µM]	79µM*	7%	79µM*	4%
CCN1C(=O)C(=CC=CN(C)c2ccccc2)SC1=S	62%	·	·	·	·	·
COC(=O)c1ccccc1NC(=O)Cn1nc(C(F)(F)F)c2c1CCCC2	·	4%[59 µM]	28%	·	20%	69%
O=c1cc2oc3cc(O)c(O)cc3c(-c3ccccc3[N+](=O)[O-])c-2cc1O	-24%	1.4µM*	0.71µM*	35µM*	1.1µM*	0.79µM*
Cc1nc(SCc2cccc(Cl)c2)nc2c1CCCC2	·	76%[59 µM]	224%	·	292%	179%
Clc1ccc(/C(Cc2nc3ccccc3[nH]2)=N\Nc2ccccc2)cc1	-8%	7.1µM*	?	-3%	?	-11%
Cc1ccc(NC(=O)CNC(=O)c2ccco2)c(Cl)c1	-5%	-22%	-1%	?	-39%	49%
